PubChem BioAssay (NCI)
About 83,000 compounds went through this panel and 20% of them were active in at least one assay; those are over-represented in the sample as a whole.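 Single-concentration screen, 48 h exposure, 96-well plates. Endpoint: percent growth. Below 10 = active.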 The source made the active and inactive calls.

The molecules below were run on MDA-MB-468 breast (assay: NCI-60 one-dose screen, 48 h (100 = growth as untreated, 0 = no growth, -100 = all killed)). Settings: 10 µM unless noted.

SMILES	growth
O=C(CCCC(=O)Nc1ccc(-n2nnc3cc(Cl)c(Cl)cc32)cc1)Nc1ccc(-n2nnc3cc(Cl)c(Cl)cc32)cc1	18.9% (inactive)
Cc1ccc(N)c(O)c1	78.7% (inactive)
Cc1ccc2c(n1)C[C@H](C(C)(C)O)CC[C@H]2C	108% (inactive)
N#CC1(C#N)C(c2cccs2)NC(c2cccs2)C1(C#N)C#N (stereo not given)	104% (inactive)
COc1cc(NCC(=O)Nc2cc(Nc3cccc(C(F)(F)F)c3)ncn2)c(Cl)c(OC)c1Cl	101% (inactive)
CC(=O)Oc1ccc(C2OC(c3ccc4ccccc4c3OC(C)=O)=NN2C(C)=O)c(OC(C)=O)c1 (stereo not given)	-14.4% (active)
CC/C=C\C[C@H](O)C/C=C1/C(=O)C=C[C@@H]1C/C=C\CCCCO	16.5% (inactive)
Cc1c(O)cccc1O	117% (inactive)
COc1ccc(OC)c(/C=C/c2nc(=S)n(-c3ccc(Cl)cc3)[nH]2)c1	38.8% (inactive)
O=C(Nc1ncc(Cc2ccc(Cl)c(C(F)(F)F)c2)s1)c1ccc2nnsc2c1	26.3% (inactive)
CCCC(C)(C)COC(=O)c1cccc(N)c1	109% (inactive)
COC1/C=C/OC2(C)Oc3c(C)c(O)c4c(O)c(c(C=NOC(c5ccccc5)c5ccccc5)c(O)c4c3C2=O)NC(=O)/C(C)=C/C=C/C(C)C(O)C(C)C(O)C(C)C(OC(C)=O)C1C (stereo not given)	3.6% (active)
Cc1c(C(=O)/C=C/Nc2c(Cl)cc(S(N)(=O)=O)cc2Cl)sc2nc3ccccc3n12	102% (inactive)
Oc1ccc(CSc2nnc(-c3cnccn3)o2)c2cccnc12	7.59% (active)
CCOC(=O)C1=C(C)NC(C)=C(C(=O)OCC)C1(C)C	98.8% (inactive)
CN(C)CCCC1(c2ccc(F)cc2)OCc2cc(-c3csc4ccccc34)ccc21 (stereo not given)	-68.5% (active)
CC(=C(c1ccc(OCCN2CCCC2)cc1)c1ccc(OCCN2CCCC2)cc1)c1ccc(Cl)cc1	-85.3% (active)
Cc1ccc2c(n1)C(=O)C(Cl)=C(Nc1ccc(N3CCN(C)CC3)cc1)C2=O	-84.6% (active)
O=C(/C=C/c1cc([N+](=O)[O-])ccc1Cl)c1ccccc1	57.6% (inactive)
Cc1ccc(-n2cc(-c3ccccc3)c3c2N=NN2CCN=C32)cc1	103% (inactive)

SMILES	growth
CNC1=C([N+](=O)[O-])C(c2ccccc2O)C(C#N)=C(c2cccs2)O1 (stereo not given)	74.5% (inactive)
O=C1c2ccccc2CCc2ccccc21	95.2% (inactive)
CCCCCCCCCCCCCCCCN(CC)CC	-85.3% (active)
COc1cc2nccc(Oc3ccc(NC(=O)Nc4cc(C)on4)c(Cl)c3)c2cc1OC	15% (inactive)
COc1cc2c(O)n(CCCN3CCOCC3)c3c4cnc5cccc(c(=O)c3c2cc1OC)c54	47.1% (inactive)
Cc1ccc2[nH]cc(-c3nc(-c4cn(C)c5ncccc45)cs3)c2c1	-0.335% (active)
Cc1cc(C)c(C(=O)c2cccs2)c(C)c1	105% (inactive)
O=C(Nc1ccccc1)Nc1ccc2cc3ccc(NC(=O)Nc4ccccc4)cc3nc2c1	-57.8% (active)
COc1ccccc1-n1c(-c2ccc(O)cc2C)cn2c3c(=O)[nH]c(=O)n(C)c3nc12	88.6% (inactive)
O=C(/C=C1\C=CN(CCCCF)c2ccccc21)n1ccc2ccccc21	91.2% (inactive)
Cc1[nH]c(C2CC(c3ccc(C(F)(F)F)c(F)c3)=NN2C)c(C)c1C(=O)NCC(F)(F)F (stereo not given)	81.6% (inactive)
Cc1ncc(C(=O)Nc2ccc(CN3CCN(C)CC3)c(C(F)(F)F)c2)cc1C#Cc1cnc2cccnn12	7.08% (active)
O=C(CN1CCN(c2cc3c(cc2F)c(=O)c(C(=O)O)cn3C2CC2)CC1)N/N=C/c1ccco1	104% (inactive)
COc1cc(C2CC(c3ccc(Cl)cc3)=NN2C(C)=O)ccc1Oc1ccnc2cc(Cl)ccc12 (stereo not given)	67.4% (inactive)
N#C/C(=C\c1ccc(C#N)cc1)C(=O)c1ccccc1	95.7% (inactive)
CN(C)Cc1cn(-c2ncc(-c3ccc(C(F)(F)F)cc3)c(NC3CCCCCC3)n2)nn1	82.9% (inactive)
C#CCOc1ccc(C(Nc2ccc(Cl)cc2)c2nnnn2C2CCCCC2)cc1 (stereo not given)	87.1% (inactive)
C=CC1=NC(C)(C)CC(C)O1 (stereo not given)	109% (inactive)
CCN(CC)c1ccc(/C=N/NC(=O)c2ccc(Nc3ccnc(C(F)(F)F)c3)cc2)c(O)c1	8.37% (active)
Clc1ccc([I+]c2ccc(Cl)cc2Cl)c(Cl)c1	-37.9% (active)
